# In the supplement of paper PMC8728848:
# Only a selection was taken, and the strongest signals are over-represented in it overall.
# B1: PX9896A-bth-573-26-573 (Bacteroides thetaiotaomicron) (protein)
# chain: ETNNLKTKEDMYKYFGTSKSMLTHVYSYMPQGYQLFATSGGIFTEDRYSMRDCASDDGEFGAYADNIQNTNNGNWSPIKTYDDSWTLYRGIRAANSFIAEIAQVDFTRYEHDGQYTNWMKQLKYFPYEARVLRAHYFFELARRYGDIAMPLEVLTEEEANTIGKTPFSEVISFIVSECDDAANNLPDSYVNEPGAEIGRVTKGFAMAVKSKALLYAASKLHNPSMDTELWKKSAKAAIDIINTGLYSLDPQESANNLDSKEVVLMRINGDDSDFEMFNLPLRMTAGTRTSSLIPYSNYPSQNLVDAFETVNGYKVTLENTGWVCEDPAFDPQSPYENRDKRFYRAILANGMSFKDYTIETFKGGADDGIVSQGGSPTGYFLRKYIQEATSFEPGKEAVSKHHWVIYRYAETLLTYAESMVNAFNDVNYTDETYKYSALWAINEVRKNADMPLIPSMGKDEFMERLYNEWRVEFAFEDHRFWDVRRWKIADTTQRELYGVKIEKQADGTFNFYKNLYETRNWRDCMYLYPIPQSELYKNTNLNPQNTGW
# Key:
# Experiment in all cases: glycan array binding signal (z-score within array); higher = stronger binding
# Settings in all cases: glycan notation: IUPAC condensed, linker removed
# [1] = molecular target: Fuc(a1-2)Gal(b1-3)[Fuc(a1-4)]GlcNAc(b1-2)Man(a1-3)[Fuc(a1-2)Gal(b1-3)[Fuc(a1-4)]GlcNAc(b1-2)Man(a1-6)]Man(b1-4)GlcNAc(b1-4)[Fuc(a1-6)]GlcNAc(b1-4)[Fuc(a1-6)]GlcNAc
# Procedure, shortened: (§1)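 Glycan array binding is given as a within-array Z-score, which can be read as non-binding when negative. The arrays, 3228 of them, came from the Consortium for Functional Glycomics database and were retained only where the protein sequence was available. Z-scores were averaged across arrays of the same protein sequence at different concentrations or buffers and across linkers.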
# [2] = molecular target: Fuc(a1-2)Gal(b1-4)GlcNAc(b1-3)Gal(b1-4)GlcNAc
# Procedure, shortened: as §1
# [3] = molecular target: Fuc(a1-2)Gal(b1-4)GlcNAc(b1-3)GalNAc
# Procedure, shortened: as §1
# [4] = molecular target: Fuc(a1-2)[Gal(a1-3)]Gal(b1-3)GlcNAc(b1-2)Man(a1-3)[Fuc(a1-2)[Gal(a1-3)]Gal(b1-3)GlcNAc(b1-2)Man(a1-6)]Man(b1-4)GlcNAc(b1-4)GlcNAc
# Procedure, shortened: as §1
# [5] = molecular target: Fuc(a1-2)[Gal(a1-3)]Gal(b1-4)Glc
# Procedure, shortened: as §1
# [6] = molecular target: Fuc(a1-2)[Gal(a1-3)]Gal(b1-4)GlcNAc(b1-6)GalNAc
# Procedure, shortened: as §1
# [7] = molecular target: Fuc(a1-2)[Gal(a1-3)]Gal(b1-4)[Fuc(a1-3)]Glc
# Procedure, shortened: as §1
# [8] = molecular target: Fuc(a1-2)[GalNAc(a1-3)]Gal(b1-3)GalNAc(a1-3)[Fuc(a1-2)]Gal(b1-4)GlcNAc
# Procedure, shortened: as §1
# [9] = molecular target: Fuc(a1-3)[Gal3S(b1-4)]GlcNAc
# Procedure, shortened: as §1
# [10] = molecular target: Fuc(a1-3)[Gal3S(b1-4)]GlcNAc6S
# Procedure, shortened: as §1
# [11] = molecular target: Fuc(a1-4)GlcNAc
# Procedure, shortened: as §1
# [12] = molecular target: Gal(a1-3)Gal(b1-4)[Fuc(a1-3)]GlcNAc(b1-2)Man(a1-3)[Gal(a1-3)Gal(b1-4)[Fuc(a1-3)]GlcNAc(b1-2)Man(a1-6)]Man(b1-4)GlcNAc(b1-4)GlcNAc
# Procedure, shortened: as §1
# [13] = molecular target: Gal(a1-3)[Gal(a1-4)]Gal(b1-4)GlcNAc
# Procedure, shortened: as §1
# [14] = molecular target: Gal(b1-3)GalNAc(a1-3)[Fuc(a1-2)]Gal(b1-4)Glc
# Procedure, shortened: as §1
# [15] = molecular target: Gal(b1-3)GalNAc(b1-4)Gal(b1-4)Glc
# Procedure, shortened: as §1
# [16] = molecular target: Gal(b1-3)GlcNAc(b1-3)Gal(b1-4)GlcNAc(b1-2)[Gal(b1-3)GlcNAc(b1-3)Gal(b1-4)GlcNAc(b1-6)]Man(a1-6)[Gal(b1-3)GlcNAc(b1-3)Gal(b1-4)GlcNAc(b1-2)Man(a1-3)]Man(b1-4)GlcNAc(b1-4)[Fuc(a1-6)]GlcNAc
# Procedure, shortened: as §1
# [17] = molecular target: Gal(b1-3)GlcNAc(b1-6)[Gal(b1-3)]GalNAc
# Procedure, shortened: as §1
# [18] = molecular target: Gal(b1-4)GlcNAc(b1-2)Man(a1-3)[GlcNAc(b1-2)Man(a1-6)]Man(b1-4)GlcNAc(b1-4)GlcNAc
# Procedure, shortened: as §1
# [19] = molecular target: Gal(b1-4)GlcNAc(b1-2)Man(a1-6)[GlcNAc(b1-2)Man(a1-3)]Man(b1-4)GlcNAc(b1-4)GlcNAc
# Procedure, shortened: as §1
# [20] = molecular target: Gal(b1-4)GlcNAc(b1-2)[Gal(b1-4)GlcNAc(b1-6)]Man(a1-6)[GlcNAc(b1-4)][Gal(b1-4)GlcNAc(b1-2)[Gal(b1-4)GlcNAc(b1-4)]Man(a1-3)]Man(b1-4)GlcNAc(b1-4)[Fuc(a1-6)]GlcNAc
# Procedure, shortened: as §1
# [21] = molecular target: Gal(b1-4)GlcNAc(b1-3)Gal(b1-3)GalNAc
# Procedure, shortened: as §1
# [22] = molecular target: Gal(b1-4)GlcNAc(b1-3)Gal(b1-4)GlcNAc(b1-2)[Gal(b1-4)GlcNAc(b1-3)Gal(b1-4)GlcNAc(b1-6)]Man(a1-6)[Gal(b1-4)GlcNAc(b1-3)Gal(b1-4)GlcNAc(b1-2)Man(a1-3)]Man(b1-4)GlcNAc(b1-4)GlcNAc
# Procedure, shortened: as §1
# [23] = molecular target: Gal(b1-4)GlcNAc(b1-3)Gal(b1-4)GlcNAc(b1-3)Gal(b1-4)GlcNAc(b1-3)Gal(b1-4)GlcNAc(b1-2)Man(a1-3)[Gal(b1-4)GlcNAc(b1-3)Gal(b1-4)GlcNAc(b1-3)Gal(b1-4)GlcNAc(b1-3)Gal(b1-4)GlcNAc(b1-2)Man(a1-6)]Man(b1-4)GlcNAc(b1-4)GlcNAc
# Procedure, shortened: as §1
# [24] = molecular target: Gal(b1-4)GlcNAc(b1-3)Gal(b1-4)GlcNAc(b1-3)Gal(b1-4)GlcNAc(b1-3)Gal(b1-4)GlcNAc(b1-3)Gal(b1-4)GlcNAc(b1-2)Man(a1-3)[Gal(b1-4)GlcNAc(b1-3)Gal(b1-4)GlcNAc(b1-3)Gal(b1-4)GlcNAc(b1-3)Gal(b1-4)GlcNAc(b1-3)Gal(b1-4)GlcNAc(b1-2)Man(a1-6)]Man(b1-4)GlcNAc(b1-4)GlcNAc
# Procedure, shortened: as §1
# [25] = molecular target: Gal6S(b1-3)GlcNAc6S
# Procedure, shortened: as §1
# [26] = molecular target: GalNAc(b1-4)GlcNAc(b1-3)GalNAc(b1-4)GlcNAc
# Procedure, shortened: as §1
# [27] = molecular target: GalNAc3S(b1-4)GlcNAc3S
# Procedure, shortened: as §1
# [28] = molecular target: GalNAc6S(b1-4)GlcNAc
# Procedure, shortened: as §1
# [29] = molecular target: Glc(b1-4)Glc
# Procedure, shortened: as §1
# [30] = molecular target: GlcNAc(b1-3)Gal(b1-3)GalNAc
# Procedure, shortened: as §1
binder,measurement,setting,value
B1,glycan array binding signal (z-score),[1],0.845
same,glycan array binding signal (z-score),[2],-0.815
same,glycan array binding signal (z-score),[3],0.126
same,glycan array binding signal (z-score),[4],5.75
same,glycan array binding signal (z-score),[5],-0.838
same,glycan array binding signal (z-score),[6],-0.304
same,glycan array binding signal (z-score),[7],-1.01
same,glycan array binding signal (z-score),[8],0.607
same,glycan array binding signal (z-score),[9],-0.437
same,glycan array binding signal (z-score),[10],8.17
same,glycan array binding signal (z-score),[11],0.243
same,glycan array binding signal (z-score),[12],2.9
same,glycan array binding signal (z-score),[13],3.79
same,glycan array binding signal (z-score),[14],-0.889
same,glycan array binding signal (z-score),[15],-0.458
same,glycan array binding signal (z-score),[16],3.52
same,glycan array binding signal (z-score),[17],0.949
same,glycan array binding signal (z-score),[18],3.74
same,glycan array binding signal (z-score),[19],4.65
same,glycan array binding signal (z-score),[20],0.323
same,glycan array binding signal (z-score),[21],-0.185
same,glycan array binding signal (z-score),[22],5.18
same,glycan array binding signal (z-score),[23],0.219
same,glycan array binding signal (z-score),[24],0.845
same,glycan array binding signal (z-score),[25],3.99
same,glycan array binding signal (z-score),[26],-0.28
same,glycan array binding signal (z-score),[27],-0.744
same,glycan array binding signal (z-score),[28],-0.663
same,glycan array binding signal (z-score),[29],0.069
same,glycan array binding signal (z-score),[30],-0.077
